From PubChem BioAssay AID1508600 (Functional Genomics Laboratory (NCATS/FGL), 2020) come the findings set out here.

In all, about 53,000 sequences went through this assay and about 3,700 (7%) were called active. The sample as a whole holds a higher share of actives than the screen did. Unmarked numbers belong to inactive results.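 The calls were made as follows: active = gene knockdowns whose robust z-score for IL-1 alpha signal is at least 2 or at most -2, so actives lie on both sides; inactive = the rest.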

This test in a line: Components of the Cytosolic LPS Sensing Pathway: Gene Identification via Genome-wide siRNA Screen.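 Also: robust z of the log signal after scaling to non-targeting control siRNA wells of the plate.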 The conditions noted are these: RAW264.7 macrophages, IL-1a HTRF, actives lie on both sides, screened at 100 nM (by protocol), cells primed 5 h with Pam3CSK4 first. Summed up: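 Cells (RAW264.7, 1×10^4 per well) were transfected with siRNA at 100 nM and cultured 48h at 37 degrees C. Pam3CSK4 was added for 5 hours; LipidA transfection followed for 24 hour. IL-1a was then measured by HTRF.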
For GUGCCUUUGUGGUCUUCCUTT against Tmem179, the z-score was -1.16. For the sequence GGUCAGGUCUUUUUAUACATT against Zfp354a, the z-score is 2.56 (active). As for GUAGUAACCAGAUCUUAUATT against Vmn1r29, the z-score is 0.496. As for CCAAAGGUGACCACAGAUUTT against Zfp444, the z-score is 1.13. With GGAAGUGGAGGAAAAGAAGTT against Pdcd7 the figure was -2.52 (active). Consider GCGAGUGUAUGCUUGAGAATT against Hspa12b, for which the z-score was 1.01. Consider GGAAGUCAUUUUUUCCAAGTT against Msantd4, for which the z-score is 1.12. Turning to CAUCGUGUGAAACUGGAGATT against Carmil3, the z-score is 0.608. GGCUCAGAUACUCUUAUAATT against Aknad1: the z-score is -3.24 (active).

For GGAAUUCCUUCGUUUCCUUTT against Usp2, the z-score was 1.64. To CGCACAUGUAGUUAAUAAATT against Iqcg belongs -0.96.

For the sequence GGUCAUCGGGUAAUUAAUCTT against Rad52, the z-score is -0.618.

On to GGAAAUGAAGAGUGUUGAATT against Slc7a3, for which the z-score is -0.4.

On to GCGCAGAUAUCCUGGUUUGTT against Dhx36, for which the z-score is 2.28 (active). For the sequence CCUAUCGAGUGAAAGUAAATT against Abcg2, the z-score was -0.304. Turning to AAAAAUGUCGGAUUCCCAATT against Adgrf3, the z-score was -0.121. Take GCACUUUGACAUUUUGGUATT against Arl4c: the z-score is -0.0352.

With GGAGCUACUGUACCUUGCUTT against Ncapg2, the z-score is -1.29. To GGUAUUUUUUUCUCAGCCATT against Dhdh belongs -0.937.

GGUGAUGCCACUAGUGAAGTT against Scx: the z-score was -0.123. GCCAGGAUACUAAGUGUUUTT against Jpt2: the z-score was 1.05.

Take GGACUGGAAGAAUUUUUUGTT against Mrpl47: the z-score is 0.293.

Consider GGAGCUGUCUAAUCAUAAUTT against Clasp2, for which the z-score was -0.109. Consider CGCCAUGUUUAACAAAUUGTT against Limk2, for which the z-score was -2.22 (active). As to CGGCAUUCAGAUUGUCUCUTT against Nup210, the z-score was -1.22. With CGACCUCCAGUAAUAACCUTT against Olfr310 the figure was -0.746. With GGCAGAUGAUCCCGGGAUUTT against Clvs1 the figure was 0.545; with GGACUGUGUGUGCAAAGGUTT against Mt3, -0.176; with GGUCAUUCACGUCUGCGUUTT against Kcnj8, -0.292. With GCACAAGUCUAAACAGCUGTT against Fermt1, the z-score was 0.494.

Turning to GGUGGUAUCACCUCUAUCATT against Cfap52, the z-score is -2.49 (active).

As to “GUGAAGAGGAGCAGGACUUTT against Klrc3”, the z-score was 0.261. With GGGUAAGUAUUGAACUCAUTT against Slc10a1 the figure was 1.06; with GGACUUUAGUGACAGCUAUTT against Fam243, -0.233. With GGAGUACGAAUUCCUCACUTT against Arhgdib the figure was -0.0475; with GGAGGAAAUGAUGAUUUUCTT against Kbtbd2, 0.283. With GCACGAUGUCUCAGCUCUATT against Nipal3 the figure was -2.89 (active); with GCUUGUUCAGGAAAUGAAATT against Tmcc3, -1.15; with GGUGUUUACUCCGUACCCATT against Tbrg4, -2. With GGAUCAGGAAGGAUUCGGATT against Zfp84, the z-score is -1.01.

Turning to GGUAACAAAUGCUGUUUUATT against Cul1, the z-score was 0.459.

As for GGAUGACCUCAUGCUUAUUTT against Prss37, the z-score was -2.31 (active). With GGGCAACUGUACGUACCAUTT against Cd93 the figure was 0.0137.

Take GGAGAAAGCUGCUCAUGAATT against Caml: the z-score is -0.477. To GCUCCUGAUCAAAUAAAGUTT against Ldhb belongs 0.279; to GGCAUCUGAGUGAUAUAAATT against Dcps, 0.109; to GGUUUAAUUCUUGUCUUGUTT against Pvt1, -0.928. GCUUUUACCGUUACGUCUUTT against Uggt1: the z-score was 2.18 (active). GGCUAUGCAGAUGGUACCUTT against Vil1: the z-score was 0.871. With CCCAUGAUAAUGAAUUAGCTT against Olfr378 the figure was -0.537; with GGUAGACGGAAUCUAUUUATT against Kcnj15, -1.31; with CGACAAUGCCAUCGAUUCGTT against Sdc3, 0.0399. GGGCUAUAUAUAUUUCCACTT against Asns: the z-score was 2.75 (active). For the sequence GGCAGCCCUUUUGCUAAGATT against Neurod1, the z-score is -0.0737. Turning to GCUCAGAGACAAGCAACUGTT against Kcnk7, the z-score was 0.247.

On to CGUGUUGUACUACGUAUAUTT against Abtb1, for which the z-score is -0.172. As for CCCAUCAUUCCUUUCUUACTT against Ndfip2, the z-score is 0.193. CGUGAUGUACAUGCAGGAUTT against Slc48a1: the z-score is 2.83 (active). Turning to GCAAAAGCUAAUAAACUUGTT against Acox2, the z-score was 0.921. With GGGUUCACGAAAGAGUAAATT against Clcn5 the figure was -1.21. To CGGAUCUUGUCAAUAACCATT against Angptl1 belongs 0.295; to GCUGCAUCUAAAGCCUUAATT against Olfr661, 1.41; to GCAAAUCAUUUAGGACCCATT against Amer2, -2.54 (active).

For GGCGAAUGUGUGAAGAGGCTT against H2-Q5, the z-score was -1.97. With GCCAAUGACCCAAAUUCUATT against Ppip5k1, the z-score is 0.812.

As for GCACGUUCAGUGCACACCUTT against Nubp1, the z-score is 2.59 (active).

Consider GCGACUGACACUAACAGAATT against Poc1a, for which the z-score is -0.261.

As for “GGGCUGAAUAAGGAACUGUTT against Nudt16l2”, the z-score is 1.46. To GGGAUGAGUACAAGAAAAATT against Nsun3 belongs -0.927. With CGGCAUCCAGUCUCAGAUGTT against Coch the figure was 1.88; with GGCUGGGAAAAAAAAAGAATT against Ifi205, 0.704.

Regarding CGUAGCUAUUCUGGUUGUCTT against H2-Q6, the z-score was -0.616. To GCACUUGUGACUAUAAAGUTT against Celf2 belongs 0.262; to GGACACCAUAUGGUUAGCUTT against Tedc1, -2.25 (active); to CCGUCUUUGUGCUAUGCUGTT against Sstr4, 1.56. Consider GGAAAGUUUGCACUGUAAATT against Tiam2, for which the z-score is -0.207.

GGCAUGAAGUUUGAAGCCATT against Cnnm2: the z-score is -2.47 (active). To CCCAUUUGAAAUUAGGGUATT against Mief1 belongs 0.607. On to CCAGAAUACUGGGAUACAATT against B4galnt3, for which the z-score was -0.577. For the sequence “CCCUGACUUGUCCUUACAATT against Trem3”, the z-score was -0.831. To GGUCCCUAGCACUAUUUUUTT against Hes6 belongs 1.04; to GGUUUUCUUUUCUUCUGCCTT against Aar2, -1.11. With GGAAACUUGAUUAUUUAGGTT against Vrk2 the figure was 0.915; with CGCUGCAUUAAAGACUAAATT against Kcnj10, 0.414; with GGUCUUUGAGGAAAGAGGUTT against Hemk1, -1.59. To CGCGAGGUCUUCGAAAGAATT against Siva1 belongs -0.884. With GGGCGACUUUAGCUUUUAUTT against Pced1b, the z-score is 2.51 (active).

As to GGUGAUCCUAAGAAAGUCCTT against Ireb2, the z-score was 1.07. To GGUAGUGAAUGAACUCUUUTT against Bcl2l1 belongs -1.41. Turning to GGAGCUGGAGUACGACUACTT against Tmem30b, the z-score was -0.891. For the sequence CCUGAUGGAUGAUGAAUCATT against Trap1a, the z-score is -1.42. With GCUGUUUCAAAAGUCAUAUTT against Col11a1 the figure was 1.96; with GCAUUUUGUGGAAAAGGCUTT against Olfr582, -2.19 (active). To GCUACAGCUAUAUCGCUAUTT against Cnot8 belongs 0.625; to GGAAUAGUAACUCUUUCUCTT against Ehbp1l1, -0.0157; to GGUUAAAAUGUUGAUUGCUTT against Ndrg4, -0.654. Regarding GCAAGAGCAUGCUUACGGUTT against Ccl1, the z-score is -0.324. To GAUACAGAAUGUCUCAUCCTT against Olfr1128 belongs 0.307; to GGCAUUCUGAAAACAACUCTT against Hvcn1, 2.02 (active). As for GGAAAGAUUUCGAACAAUCTT against Rab1a, the z-score is 1.66. On to GCACAAUUUCGUGUGAGCUTT against Sfxn5, for which the z-score is 0.643.

CGAGGAUUUCUAUCCUGACTT against Ascc1: the z-score was -0.764.

Turning to GGACAUUGAGAACAUUAUCTT against Caln1, the z-score was -1.14. For the sequence GGAACAUUGGUGUUACAGCTT against Atp5j, the z-score is 2.29 (active).

In the case of GCUACUCUUAUUCUACUUCTT against Slc29a3, the z-score is 0.145. With GGGUUAAUGCAGCUCACGUTT against Lrrtm1, the z-score was 0.425. With CCGGCAGACCUGUGACAUUTT against Rgs14 the figure was 0.0166; with GCGUGGAGUCUUCAGUCAUTT against Vhl, -0.101.
